# Laboratory results reported in PubChem BioAssay (NCATS).
# Where “and” joins values, the source holds several entries; their conditions need not be identical. Identical values can stand only once. Records with an inconclusive call do not appear. A call without a number means that no potency is given here. Calls of active or inactive are those of the source. The call rests on the fitted dose curve; in most records, active means well fitted curve in the direction sought with a large enough effect; inconclusive means small, poorly fitted or top-dose-only effect, or another doubt; inactive means no such curve, though single readings can be large; an effect the other way counts as inactive or inconclusive.
# Assays:
# [1] = Confirmatory screen NINDS Rhodamine qHTS for Zika virus inhibitors (AID 1347161); further: nearly all actives have a fitted effect of over 60% in size; further: potency means the concentration at half of the fitted maximal effect
# Summary of the method: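 In 10 mM Tris-HCl pH 8.0 containing 0.01% Tween 20, linked NS2B-NS3 protease (25 nM final) is exposed to test compounds for 15 min. Cleavage of 1.5 microM Rhodamine110 substrate is tracked by fluorescence over 15 min.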
# [2] = HepG2 cells viability qHTS for Zika virus inhibitors (AID 1347168)
# Summary of the method: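 To flag cytotoxic protease inhibitors, viability is measured by ATP-dependent luminescence (CellTiter Glo) after cells attached overnight receive compound for 24 to 48 hours in DMEM with 4% FBS.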
# [3] = test system: Zika virus NS2B-NS3 protease (unlinked complex); experiment: Primary screen GU Rhodamine qHTS for Zika virus inhibitors: Unlinked NS2B-NS3 protease assay (AID 1347159); further: nearly all actives have a fitted effect of over 60% in size; further: potency means the concentration at half of the fitted maximal effect
# Summary of the method: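 Unlinked NS2B/NS3, 25 nM; Rhod110 peptide, 1.5 microM; compounds, up to 114 microM. Reaction run 15 min at RT in 10 mM Tris-HCl pH 8.0, 0.01% Tween 20; kinetic fluorescence change fitted with a 4-parameter Hill model.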
# [4] = test system: Zika virus NS2B-NS3 protease (linked construct); experiment: Primary screen NINDS Rhodamine qHTS for Zika virus inhibitors (AID 1347160); further: nearly all actives have a fitted effect of over 55% in size; further: potency means the concentration at half of the fitted maximal effect
# Summary of the method: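 Single-chain NS2B-NS3 protease, 25 nM, pH 8.0; compounds preincubated 15 min. Activity: Rhodamine110 release from 1.5 microM substrate over 15 min, room temperature, data fitted to 4-parameter Hill.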
# [5] = qHTS to identify inhibitors of the type 1 interferon - major histocompatibility complex class I in skeletal muscle: primary screen against the NCATS Pharmaceutical Collection (AID 1347407);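 further: luminescence of HiBiT knocked into endogenous HLA-B as interferon-induced MHC class I level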
# Summary of the method: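 Immortalized human myoblasts (C25cl48) with HiBiT knocked into endogenous HLA-B*08:01 were stimulated with 4 ng/ml IFN-beta and treated with compounds (8-point, 1:5, top 46 uM final) for 24 h at 37 C; HiBiT lytic luminescence read.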
# [6] = biological target: Lysine-specific demethylase 5B (Homo sapiens) (UniProt Q9UGL1); experiment: Optimization screen for KDM5B Histone Demethylases FDH coupled qHTS against the LOPAC library (AID 1347166)
# Sequence of Lysine-specific demethylase 5B (Homo sapiens) (Q9UGL1 whole entry, looked up): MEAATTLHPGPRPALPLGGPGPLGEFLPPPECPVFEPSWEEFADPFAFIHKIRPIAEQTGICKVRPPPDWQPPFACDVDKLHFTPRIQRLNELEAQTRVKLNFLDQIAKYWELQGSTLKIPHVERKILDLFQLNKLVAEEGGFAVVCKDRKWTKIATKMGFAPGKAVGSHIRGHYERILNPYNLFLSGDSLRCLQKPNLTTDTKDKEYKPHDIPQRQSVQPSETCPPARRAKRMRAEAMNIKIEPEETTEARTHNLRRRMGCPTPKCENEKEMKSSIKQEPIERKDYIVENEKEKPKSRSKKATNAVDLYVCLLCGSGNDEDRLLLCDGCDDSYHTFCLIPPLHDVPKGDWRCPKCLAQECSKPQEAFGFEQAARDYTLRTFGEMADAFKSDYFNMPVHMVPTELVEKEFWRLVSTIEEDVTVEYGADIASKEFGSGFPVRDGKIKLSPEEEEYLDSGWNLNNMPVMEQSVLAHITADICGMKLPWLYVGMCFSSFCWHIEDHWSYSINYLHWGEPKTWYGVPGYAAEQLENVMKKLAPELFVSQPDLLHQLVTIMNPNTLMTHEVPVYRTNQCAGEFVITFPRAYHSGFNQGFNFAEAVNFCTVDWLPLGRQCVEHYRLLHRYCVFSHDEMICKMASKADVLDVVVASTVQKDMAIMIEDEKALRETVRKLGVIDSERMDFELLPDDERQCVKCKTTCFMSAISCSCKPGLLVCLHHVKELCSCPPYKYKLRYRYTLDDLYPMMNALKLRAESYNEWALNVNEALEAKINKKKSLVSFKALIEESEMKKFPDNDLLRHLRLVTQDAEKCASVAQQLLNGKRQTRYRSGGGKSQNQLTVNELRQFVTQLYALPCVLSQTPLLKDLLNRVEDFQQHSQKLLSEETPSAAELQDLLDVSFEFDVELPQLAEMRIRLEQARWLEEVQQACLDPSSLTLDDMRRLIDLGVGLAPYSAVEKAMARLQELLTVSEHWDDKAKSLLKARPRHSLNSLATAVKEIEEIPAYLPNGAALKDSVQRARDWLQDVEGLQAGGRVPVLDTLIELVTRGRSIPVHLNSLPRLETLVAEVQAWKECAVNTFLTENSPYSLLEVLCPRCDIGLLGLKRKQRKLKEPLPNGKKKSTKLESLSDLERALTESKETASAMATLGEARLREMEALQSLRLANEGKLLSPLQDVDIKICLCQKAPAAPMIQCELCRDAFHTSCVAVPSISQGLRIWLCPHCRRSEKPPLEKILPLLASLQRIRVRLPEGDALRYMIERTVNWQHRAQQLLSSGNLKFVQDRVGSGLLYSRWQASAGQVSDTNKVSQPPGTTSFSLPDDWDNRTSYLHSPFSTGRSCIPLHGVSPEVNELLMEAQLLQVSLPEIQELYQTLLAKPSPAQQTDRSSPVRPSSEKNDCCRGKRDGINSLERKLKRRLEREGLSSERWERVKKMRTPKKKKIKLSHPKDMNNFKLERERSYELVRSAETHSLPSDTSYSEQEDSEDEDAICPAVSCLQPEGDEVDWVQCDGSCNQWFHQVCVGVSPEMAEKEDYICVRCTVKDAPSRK
# Summary of the method: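 KDM5BDeltaAP (200nM final) in 50mM HEPES pH 7.5, 0.01% Tween-20 was preincubated with compound for 10 min at room temperature. A substrate mix of 12.5uM H3K4Me3, 25uM a-ketoglutarate, ascorbate, Fe2+, NAD+ and formaldehyde dehydrogenase was then added. NADH fluorescence (340/450 nm) was read initially and after 30 min.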
# [7] = Confirmatory screen GU Rhodamine qHTS for Zika virus inhibitors qHTS (AID 1347157); details: purified enzyme assay, Rhodamine110 substrate fluorescence, 15 min; further: potency means the concentration at half of the fitted maximal effect; nearly all actives have a fitted effect of over 70% in size
# Summary of the method: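 Enzyme 25 nM in Tris-HCl pH 8.0 + 0.01% Tween 20; compounds up to 114 microM, 15 min RT dark; + Rhod110 substrate 1.5 microM; read t0 and 15 min; delta fluorescence → % inhibition → 4-parameter Hill fit.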
# [8] = ZIKV-mCherry secondary qHTS for Zika virus inhibitors (AID 1347158); further: potency means the concentration at half of the fitted maximal effect
# Summary of the method: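 Compounds were tested in Vero monkey kidney cells infected with recombinant mCherry-expressing Zika virus at MOI 1 for 48-72 h at 37 °C. Fixed cells were nuclear-stained and imaged, and infection rate was taken as the fraction of mCherry-positive cells.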
# [9] = test system: Zika virus NS2B-NS3 protease (linked); experiment: 384 well plate NINDS AMC confirmatory qHTS for Zika virus inhibitors (AID 1347163); further: nearly all actives have a fitted effect of over 50% in size; further: potency means the concentration at half of the fitted maximal effect
# Summary of the method: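 Fluorescence at 355/460 nm was read after 25 minutes of cleavage of 30 microM Ac-VKTGKR-AMC at room temperature, in the dark. Before substrate addition, compounds (up to 1 mM final) sat ~15 minutes with 5, 30 or 60 nM linked protease. Signals were normalized to no-enzyme and no-inhibitor wells.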
# [10] = test system: Zika virus NS2B-NS3 protease (linked construct); experiment: 384 well plate NINDS Rhodamine confirmatory qHTS for Zika virus inhibitors (AID 1347164);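 further: fluorescence from protease cleavage of Ac-LKRR-rhodamine 110 substrate; potency means the concentration at half of the fitted maximal effect; nearly all actives have a fitted effect of over 65% in size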
# Summary of the method: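 Linked protease at a final 5 nM, 30 nM or 60 nM was preincubated ~15 min with compounds, then given 10 microM Ac-LKRR-Rhodamine 110. Fluorescence (ex 485/em 538 nm) after 25 min in the dark at room temperature.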
smiles,measurement,setting,value
Oc1ccc(-c2nc(-c3ccc(F)cc3)c(-c3ccncc3)[nH]2)cc1,Potency,[1],inactive
same,Potency,[2],inactive
CC(C)c1nc(CN(C)C(=O)N[C@H](C(=O)N[C@@H](Cc2ccccc2)C[C@H](O)[C@H](Cc2ccccc2)NC(=O)OCc2cncs2)C(C)C)cs1,Potency,[3],inactive
same,Potency,[4],inactive
same,Potency,[5],inactive
CCC(C)(Oc1ccc(C2(c3ccc(OC(C)(CC)C(=O)O)cc3)CCCCC2)cc1)C(=O)O (stereo unspecified),Potency,[3],31.6 µM (active)
same,Potency,[5],inactive
COc1ccc2cc([C@H](C)C(=O)O)ccc2c1,Potency,[3],inactive
same,Potency,[4],inactive
same,outcome,[6],inactive
N[C@@H](Cc1cc(I)c(Oc2cc(I)c(O)c(I)c2)c(I)c1)C(=O)O,Potency,[7],6.1 µM (active)
same,Potency,[8],inactive
same,Potency,[4],6.31 µM (active)
same,Potency,[1],9.67 µM (active) and 12.6 µM (active)
same,Potency,[9],inactive
same,Potency,[10],10 µM (active)
same,Potency,[5],inactive
COc1c(O)cc2c(c1O)[C@@H]1O[C@H](CO)[C@@H](O)[C@H](O)[C@H]1OC2=O,Potency,[4],inactive
CN(C)CCCC1(c2ccc(F)cc2)OCc2cc(C#N)ccc21 (stereo unspecified),Potency,[3],inactive
same,Potency,[4],inactive
same,outcome,[6],inactive
Clc1ccc(C(Cn2ccnc2)OCc2c(Cl)cccc2Cl)c(Cl)c1 (stereo unspecified),Potency,[4],inactive
same,Potency,[5],inactive
Cc1nccn1CC1CCc2c(c3ccccc3n2C)C1=O (stereo unspecified),Potency,[3],inactive
same,Potency,[4],inactive
same,Potency,[5],inactive
C=C(c1ccc(C(=O)O)cc1)c1cc2c(cc1C)C(C)(C)CCC2(C)C,Potency,[8],7.08 µM (active)
same,Potency,[3],3.16 µM (active)
same,Potency,[1],1.96 µM (active) and 2.47 µM (active)
same,Potency,[9],22.4 µM (active)
same,Potency,[10],7.94 µM (active)
same,Potency,[2],inactive
same,Potency,[5],inactive
COCCCOc1ccnc(CS(=O)c2nc3ccccc3[nH]2)c1C (stereo unspecified),Potency,[3],inactive
same,Potency,[4],inactive
same,Potency,[5],inactive
